# Experimental data published in the supplement of paper PMC8728848.
# About 410 targets per protein were measured; listed, in parts, are those with the strongest signals and a random draw of the rest.
# B1: CPA (Cicer arietinum) (protein)
# chain: MAFSYLNLVLVTLTTLFFLQTTKVKSQKSVSFHITNFTISRPSITLQGTAEFLPNVLLLNDIEHPVFVVGRALYSKPITLWNNKTGKVASFVTSFTFDVQDLKKTVPGHGLVFFLAPSGSEIPFSSDGGNLGVVDGKNAFNRFVGVEFDNFVNSWDPKYSHVGINVNSLISTKTVKWNRVSGELVKVSIVYDSVSTTLTVIVTYKNGQISILSQLVDLKAVLPDTVNIGFSASTTLVSPRQLHNIHSWSFTSTFET
# Legend:
# Assay in all cases: glycan array binding signal (z-score within array); higher = stronger binding
# Details in all cases: glycan notation: IUPAC condensed, linker removed
# Fuc(a1-2)Gal(b1-3)GalNAc = molecular target: Fuc(a1-2)Gal(b1-3)GalNAc
# Procedure, shortened: (§1)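 The Consortium for Functional Glycomics database supplied 3228 glycan arrays, of which those lacking an available protein sequence were dropped. The binding signal, a within-array Z-score, was averaged across arrays of the same protein sequence and across linkers. Negative scores can be read as non-binding.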
# [1] = molecular target: Fuc(a1-2)Gal(b1-3)GlcNAc(b1-2)Man(a1-3)[Fuc(a1-2)Gal(b1-3)GlcNAc(b1-2)Man(a1-6)]Man(b1-4)GlcNAc(b1-4)GlcNAc
# Procedure, shortened: as §1
# [2] = molecular target: Fuc(a1-2)Gal(b1-3)[Fuc(a1-4)]GlcNAc(b1-3)[Gal(b1-4)GlcNAc(b1-6)]Gal(b1-4)Glc
# Procedure, shortened: as §1
# [3] = molecular target: Fuc(a1-2)Gal(b1-4)GlcNAc(b1-2)Man(a1-3)[Fuc(a1-2)Gal(b1-4)GlcNAc(b1-2)Man(a1-6)]Man(b1-4)GlcNAc(b1-4)[Fuc(a1-6)]GlcNAc
# Procedure, shortened: as §1
# [4] = molecular target: Fuc(a1-2)Gal(b1-4)GlcNAc(b1-3)Gal(b1-4)GlcNAc(b1-2)Man(a1-3)[Fuc(a1-2)Gal(b1-4)GlcNAc(b1-3)Gal(b1-4)GlcNAc(b1-2)Man(a1-6)]Man(b1-4)GlcNAc(b1-4)GlcNAc
# Procedure, shortened: as §1
# [5] = molecular target: Fuc(a1-2)Gal(b1-4)[Fuc(a1-3)]GlcNAc(b1-3)Gal(b1-4)[Fuc(a1-3)]GlcNAc
# Procedure, shortened: as §1
# [6] = molecular target: Fuc(a1-2)[Gal(a1-3)]Gal(b1-3)GlcNAc(b1-2)Man(a1-3)[Fuc(a1-2)[Gal(a1-3)]Gal(b1-3)GlcNAc(b1-2)Man(a1-6)]Man(b1-4)GlcNAc(b1-4)[Fuc(a1-6)]GlcNAc
# Procedure, shortened: as §1
# [7] = molecular target: Fuc(a1-2)[Gal(a1-3)]Gal(b1-4)GlcNAc(b1-2)Man(a1-3)[Fuc(a1-2)[Gal(a1-3)]Gal(b1-4)GlcNAc(b1-2)Man(a1-6)]Man(b1-4)GlcNAc(b1-4)GlcNAc
# Procedure, shortened: as §1
# [8] = molecular target: Fuc(a1-2)[GalNAc(a1-3)]Gal(b1-3)GlcNAc(b1-3)GalNAc
# Procedure, shortened: as §1
# [9] = molecular target: Fuc(a1-2)[GalNAc(a1-3)]Gal(b1-4)GlcNAc(b1-2)Man(a1-3)[Fuc(a1-2)[GalNAc(a1-3)]Gal(b1-4)GlcNAc(b1-2)Man(a1-6)]Man(b1-4)GlcNAc(b1-4)[Fuc(a1-6)]GlcNAc
# Procedure, shortened: as §1
# [10] = molecular target: Fuc(a1-2)[GalNAc(a1-4)]Gal(b1-4)GlcNAc
# Procedure, shortened: as §1
# Fuc(a1-3)GlcNAc = molecular target: Fuc(a1-3)GlcNAc
# Procedure, shortened: as §1
# Gal(a1-2)Gal = molecular target: Gal(a1-2)Gal
# Procedure, shortened: as §1
# Gal(a1-3)Gal(b1-3)GlcNAc = molecular target: Gal(a1-3)Gal(b1-3)GlcNAc
# Procedure, shortened: as §1
# [11] = molecular target: Gal(a1-3)Gal(b1-3)GlcNAc(b1-2)Man
# Procedure, shortened: as §1
# [12] = molecular target: Gal(a1-3)Gal(b1-3)GlcNAc(b1-6)GalNAc
# Procedure, shortened: as §1
# Gal(a1-3)Gal(b1-4)Glc = molecular target: Gal(a1-3)Gal(b1-4)Glc
# Procedure, shortened: as §1
# [13] = molecular target: Gal(a1-3)Gal(b1-4)GlcNAc(b1-6)GalNAc
# Procedure, shortened: as §1
# Gal(a1-3)GalNAc = molecular target: Gal(a1-3)GalNAc
# Procedure, shortened: as §1
# [14] = molecular target: Gal(b1-3)GalNAc(a1-3)[Fuc(a1-2)]Gal(b1-4)Glc
# Procedure, shortened: as §1
# [15] = molecular target: Gal(b1-3)GlcNAc(b1-3)Gal(b1-4)GlcNAc(b1-3)Gal(b1-4)GlcNAc(b1-2)[Gal(b1-3)GlcNAc(b1-3)Gal(b1-4)GlcNAc(b1-3)Gal(b1-4)GlcNAc(b1-6)]Man(a1-6)[Gal(b1-3)GlcNAc(b1-3)Gal(b1-4)GlcNAc(b1-3)Gal(b1-4)GlcNAc(b1-2)Man(a1-3)]Man(b1-4)GlcNAc(b1-4)[Fuc(a1-6)]GlcNAc
# Procedure, shortened: as §1
# [16] = molecular target: Gal(b1-4)GalNAc(a1-3)[Fuc(a1-2)]Gal(b1-4)GlcNAc
# Procedure, shortened: as §1
# [17] = molecular target: Gal(b1-4)GlcNAc(b1-2)Man(a1-6)[Man(a1-3)]Man(b1-4)GlcNAc(b1-4)GlcNAc
# Procedure, shortened: as §1
# [18] = molecular target: Gal(b1-4)GlcNAc(b1-3)Gal(b1-4)GlcNAc(b1-3)Gal(b1-4)GlcNAc(b1-2)Man(a1-3)[Gal(b1-4)GlcNAc(b1-3)Gal(b1-4)GlcNAc(b1-3)Gal(b1-4)GlcNAc(b1-2)Man(a1-6)]Man(b1-4)GlcNAc(b1-4)GlcNAc
# Procedure, shortened: as §1
# [19] = molecular target: Gal(b1-4)GlcNAc(b1-3)Gal(b1-4)GlcNAc(b1-3)Gal(b1-4)GlcNAc(b1-3)Gal(b1-4)GlcNAc(b1-2)Man(a1-3)[Gal(b1-4)GlcNAc(b1-3)Gal(b1-4)GlcNAc(b1-3)Gal(b1-4)GlcNAc(b1-3)Gal(b1-4)GlcNAc(b1-2)Man(a1-6)]Man(b1-4)GlcNAc(b1-4)[Fuc(a1-6)]GlcNAc
# Procedure, shortened: as §1
# [20] = molecular target: Gal(b1-4)GlcNAc(b1-3)Gal(b1-4)GlcNAc(b1-3)Gal(b1-4)GlcNAc(b1-3)Gal(b1-4)GlcNAc(b1-3)Gal(b1-4)GlcNAc(b1-3)Gal(b1-4)GlcNAc(b1-2)Man(a1-3)[Gal(b1-4)GlcNAc(b1-3)Gal(b1-4)GlcNAc(b1-3)Gal(b1-4)GlcNAc(b1-3)Gal(b1-4)GlcNAc(b1-3)Gal(b1-4)GlcNAc(b1-3)Gal(b1-4)GlcNAc(b1-2)Man(a1-6)]Man(b1-4)GlcNAc(b1-4)GlcNAc
# Procedure, shortened: as §1
# [21] = molecular target: Gal(b1-4)GlcNAc(b1-3)Gal(b1-4)GlcNAc(b1-3)GalNAc
# Procedure, shortened: as §1
# [22] = molecular target: Gal(b1-4)GlcNAc(b1-3)GalNAc
# Procedure, shortened: as §1
# [23] = molecular target: Gal(b1-4)GlcNAc(b1-6)[Gal(b1-4)GlcNAc(b1-3)]GalNAc
# Procedure, shortened: as §1
binder,measurement,setting,value
B1,glycan array binding signal (z-score),Fuc(a1-2)Gal(b1-3)GalNAc,-0.424
same,glycan array binding signal (z-score),[1],3.79
same,glycan array binding signal (z-score),[2],-0.072
same,glycan array binding signal (z-score),[3],0.297
same,glycan array binding signal (z-score),[4],0.012
same,glycan array binding signal (z-score),[5],-0.681
same,glycan array binding signal (z-score),[6],-0.184
same,glycan array binding signal (z-score),[7],0.562
same,glycan array binding signal (z-score),[8],3.66
same,glycan array binding signal (z-score),[9],0.023
same,glycan array binding signal (z-score),[10],1.3
same,glycan array binding signal (z-score),Fuc(a1-3)GlcNAc,-0.573
same,glycan array binding signal (z-score),Gal(a1-2)Gal,-0.045
same,glycan array binding signal (z-score),Gal(a1-3)Gal(b1-3)GlcNAc,0.134
same,glycan array binding signal (z-score),[11],-0.562
same,glycan array binding signal (z-score),[12],-0.42
same,glycan array binding signal (z-score),Gal(a1-3)Gal(b1-4)Glc,0.092
same,glycan array binding signal (z-score),[13],-0.23
same,glycan array binding signal (z-score),Gal(a1-3)GalNAc,-0.121
same,glycan array binding signal (z-score),[14],-0.568
same,glycan array binding signal (z-score),[15],3.59
same,glycan array binding signal (z-score),[16],-0.399
same,glycan array binding signal (z-score),[17],-0.041
same,glycan array binding signal (z-score),[18],4.32
same,glycan array binding signal (z-score),[19],0.005
same,glycan array binding signal (z-score),[20],3.7
same,glycan array binding signal (z-score),[21],3.36
same,glycan array binding signal (z-score),[22],-0.24
same,glycan array binding signal (z-score),[23],3.6
